# Measured values reported in article PMC7862700, “An all-to-all approach to the identification of sequence-specific readers for epigenetic DNA modifications on cytosine”.
# How the values were obtained:
# Test in all cases: DAPPL (digital affinity profiling via proximity ligation, sequencing); 10 mM Tris-HCl pH 7.5, 50 mM NaCl, 1 mM DTT, 4% glycerol, room temperature, 30 min; GST-TFs on glutathione beads, 16-mer random dsDNA library, 0.1% formaldehyde crosslink after washing; high values mean tight binding
# [1] = target: T1, FLI1 (Homo sapiens, UniProt Q01543 1-452); details: protein: recombinant; tags: N-terminal GST; dsDNA, one strand shown
# T1 sequence: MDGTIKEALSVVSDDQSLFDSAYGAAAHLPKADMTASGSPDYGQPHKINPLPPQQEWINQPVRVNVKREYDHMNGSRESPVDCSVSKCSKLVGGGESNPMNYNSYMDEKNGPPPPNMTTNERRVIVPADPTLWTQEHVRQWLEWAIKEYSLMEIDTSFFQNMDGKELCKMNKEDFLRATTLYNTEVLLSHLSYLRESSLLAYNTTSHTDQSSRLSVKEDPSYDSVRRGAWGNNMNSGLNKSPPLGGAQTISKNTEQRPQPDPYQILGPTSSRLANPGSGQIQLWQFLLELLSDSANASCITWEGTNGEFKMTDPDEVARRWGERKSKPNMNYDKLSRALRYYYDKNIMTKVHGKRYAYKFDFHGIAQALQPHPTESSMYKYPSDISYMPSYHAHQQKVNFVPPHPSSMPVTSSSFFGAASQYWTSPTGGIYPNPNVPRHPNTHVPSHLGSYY
# Procedure, shortened: (§1)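 Binding signal is given per hexamer as its read frequency for a factor divided by its frequency in the tag-only sample. GST-fused human transcription factors were expressed in yeast, captured on glutathione beads, barcoded with DNA and pooled with that sample, then incubated with 200 nmole of a 16-mer random double-stranded DNA library in Tris/NaCl/DTT/glycerol buffer for 30 min at room temperature. The pools were then washed, crosslinked, proximity-ligated, amplified by PCR and sequenced on an Illumina NextSeq500.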
# [2] = target: T2, ELK1 (Homo sapiens, UniProt P19419 1-428); details: protein: recombinant; tags: N-terminal GST; dsDNA, one strand shown
# T2 sequence: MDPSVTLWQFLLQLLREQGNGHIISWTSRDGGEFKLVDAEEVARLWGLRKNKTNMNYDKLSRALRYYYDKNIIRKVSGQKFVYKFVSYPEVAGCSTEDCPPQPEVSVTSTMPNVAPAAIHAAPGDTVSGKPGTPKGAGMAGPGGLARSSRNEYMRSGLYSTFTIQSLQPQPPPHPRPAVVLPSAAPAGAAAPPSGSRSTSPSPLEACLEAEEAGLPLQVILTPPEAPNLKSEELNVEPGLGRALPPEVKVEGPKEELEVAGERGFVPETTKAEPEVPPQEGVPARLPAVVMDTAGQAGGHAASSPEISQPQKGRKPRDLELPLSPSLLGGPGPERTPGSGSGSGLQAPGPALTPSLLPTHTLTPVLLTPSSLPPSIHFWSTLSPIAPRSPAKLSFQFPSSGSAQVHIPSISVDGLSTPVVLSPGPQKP
# Procedure, shortened: as §1
# [3] = target: T3, GABPA (Homo sapiens, UniProt Q06546 1-454); details: protein: recombinant; tags: N-terminal GST; dsDNA, one strand shown
# T3 sequence: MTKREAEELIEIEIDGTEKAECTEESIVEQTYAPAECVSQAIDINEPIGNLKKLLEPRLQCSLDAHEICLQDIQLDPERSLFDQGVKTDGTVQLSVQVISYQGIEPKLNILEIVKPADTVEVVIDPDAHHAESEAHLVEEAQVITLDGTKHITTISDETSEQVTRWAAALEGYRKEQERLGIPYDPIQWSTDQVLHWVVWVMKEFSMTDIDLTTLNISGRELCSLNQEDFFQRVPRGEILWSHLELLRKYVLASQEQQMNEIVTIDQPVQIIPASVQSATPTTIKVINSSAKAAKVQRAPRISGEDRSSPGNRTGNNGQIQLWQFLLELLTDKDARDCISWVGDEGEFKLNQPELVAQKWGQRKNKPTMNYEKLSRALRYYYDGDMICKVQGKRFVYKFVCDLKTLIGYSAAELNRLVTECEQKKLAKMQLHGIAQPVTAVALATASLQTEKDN
# Procedure, shortened: as §1
# [4] = target: T4, ERG (Homo sapiens, UniProt P11308 1-479); details: protein: recombinant; tags: N-terminal GST; dsDNA, one strand shown
# T4 sequence: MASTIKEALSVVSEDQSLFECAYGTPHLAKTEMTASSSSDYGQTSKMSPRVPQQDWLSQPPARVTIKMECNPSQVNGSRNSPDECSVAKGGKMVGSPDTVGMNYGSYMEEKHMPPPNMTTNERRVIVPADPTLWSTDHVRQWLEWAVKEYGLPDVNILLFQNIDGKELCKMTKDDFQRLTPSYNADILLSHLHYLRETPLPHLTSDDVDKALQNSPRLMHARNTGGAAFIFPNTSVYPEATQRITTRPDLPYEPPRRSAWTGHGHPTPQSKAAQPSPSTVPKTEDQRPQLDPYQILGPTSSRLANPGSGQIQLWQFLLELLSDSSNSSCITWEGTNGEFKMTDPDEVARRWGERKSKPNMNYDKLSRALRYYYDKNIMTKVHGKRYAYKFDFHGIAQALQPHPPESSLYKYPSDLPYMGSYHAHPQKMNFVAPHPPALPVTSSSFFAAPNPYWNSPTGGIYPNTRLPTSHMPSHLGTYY
# Procedure, shortened: as §1
# [5] = target: ELF1 (Homo sapiens, UniProt P32519 1-619); details: protein: recombinant; tags: N-terminal GST; dsDNA, one strand shown
# Procedure, shortened: as §1
# [6] = target: T5, EHF (Homo sapiens, UniProt Q9NZC4 1-300); details: protein: recombinant; tags: N-terminal GST; dsDNA, one strand shown
# T5 sequence: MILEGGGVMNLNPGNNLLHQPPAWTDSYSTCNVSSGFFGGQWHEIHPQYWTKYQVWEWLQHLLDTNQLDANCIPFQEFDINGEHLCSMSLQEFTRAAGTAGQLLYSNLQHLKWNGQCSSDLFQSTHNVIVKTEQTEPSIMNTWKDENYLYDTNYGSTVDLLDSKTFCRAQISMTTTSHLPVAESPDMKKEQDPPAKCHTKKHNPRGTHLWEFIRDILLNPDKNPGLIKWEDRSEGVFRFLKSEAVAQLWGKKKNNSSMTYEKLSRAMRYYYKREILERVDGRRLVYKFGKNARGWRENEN
# Procedure, shortened: as §1
# [7] = target: SPI1 (Homo sapiens, UniProt P17947 1-270); details: protein: recombinant; tags: N-terminal GST; dsDNA, one strand shown
# Procedure, shortened: as §1
# [8] = target: SPIB (Homo sapiens, UniProt Q01892 1-262); details: protein: recombinant; tags: N-terminal GST; dsDNA, one strand shown
# Procedure, shortened: as §1
# [9] = target: T6, ELK3 (Homo sapiens, UniProt P41970 1-407); details: protein: recombinant; tags: N-terminal GST; dsDNA, one strand shown
# T6 sequence: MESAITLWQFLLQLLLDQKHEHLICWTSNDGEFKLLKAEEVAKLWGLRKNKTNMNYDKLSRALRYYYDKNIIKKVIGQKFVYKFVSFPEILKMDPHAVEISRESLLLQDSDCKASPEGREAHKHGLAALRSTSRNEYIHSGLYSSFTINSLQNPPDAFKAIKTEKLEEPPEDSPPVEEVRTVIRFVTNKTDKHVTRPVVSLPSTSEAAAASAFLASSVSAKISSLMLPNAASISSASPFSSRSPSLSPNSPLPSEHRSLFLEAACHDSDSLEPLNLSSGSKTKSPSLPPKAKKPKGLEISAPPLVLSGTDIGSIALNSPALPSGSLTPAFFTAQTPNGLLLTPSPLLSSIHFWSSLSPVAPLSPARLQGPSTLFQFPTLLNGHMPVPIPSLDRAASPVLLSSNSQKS
# Procedure, shortened: as §1
# [10] = target: T7, FEV (Homo sapiens, UniProt Q99581 1-238); details: protein: recombinant; tags: N-terminal GST; dsDNA, one strand shown
# T7 sequence: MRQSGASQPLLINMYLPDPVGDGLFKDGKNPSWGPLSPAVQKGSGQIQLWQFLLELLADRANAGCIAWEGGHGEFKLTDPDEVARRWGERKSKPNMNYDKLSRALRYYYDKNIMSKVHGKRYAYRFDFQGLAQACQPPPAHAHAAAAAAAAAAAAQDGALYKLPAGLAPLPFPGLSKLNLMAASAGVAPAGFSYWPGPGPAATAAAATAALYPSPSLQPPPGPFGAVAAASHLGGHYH
# Procedure, shortened: as §1
# [11] = target: ETV5 (Homo sapiens, UniProt P41161 1-510); details: protein: recombinant; tags: N-terminal GST; dsDNA, one strand shown
# Procedure, shortened: as §1
# [12] = target: HSF1 (Homo sapiens, UniProt Q00613 1-529); details: protein: recombinant; tags: N-terminal GST; chain copies: 3; dsDNA, one strand shown
# Procedure, shortened: as §1
# [13] = target: T8, SPIC (Homo sapiens, UniProt Q8N5J4 1-248); details: protein: recombinant; tags: N-terminal GST; dsDNA, one strand shown
# T8 sequence: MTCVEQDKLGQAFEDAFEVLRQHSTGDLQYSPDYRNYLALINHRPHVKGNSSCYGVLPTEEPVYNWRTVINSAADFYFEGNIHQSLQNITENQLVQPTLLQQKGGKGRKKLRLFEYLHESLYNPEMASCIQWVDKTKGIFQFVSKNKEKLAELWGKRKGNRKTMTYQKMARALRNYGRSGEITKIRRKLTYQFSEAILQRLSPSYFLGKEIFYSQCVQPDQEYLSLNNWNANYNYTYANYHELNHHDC
# Procedure, shortened: as §1
# [14] = target: ELF4 (Homo sapiens, UniProt Q99607 1-663); details: protein: recombinant; tags: N-terminal GST; dsDNA, one strand shown
# Procedure, shortened: as §1
# [15] = target: T9, ELK4 (Homo sapiens, UniProt P28324-2 1-405); details: protein: recombinant; tags: N-terminal GST; dsDNA, one strand shown
# T9 sequence: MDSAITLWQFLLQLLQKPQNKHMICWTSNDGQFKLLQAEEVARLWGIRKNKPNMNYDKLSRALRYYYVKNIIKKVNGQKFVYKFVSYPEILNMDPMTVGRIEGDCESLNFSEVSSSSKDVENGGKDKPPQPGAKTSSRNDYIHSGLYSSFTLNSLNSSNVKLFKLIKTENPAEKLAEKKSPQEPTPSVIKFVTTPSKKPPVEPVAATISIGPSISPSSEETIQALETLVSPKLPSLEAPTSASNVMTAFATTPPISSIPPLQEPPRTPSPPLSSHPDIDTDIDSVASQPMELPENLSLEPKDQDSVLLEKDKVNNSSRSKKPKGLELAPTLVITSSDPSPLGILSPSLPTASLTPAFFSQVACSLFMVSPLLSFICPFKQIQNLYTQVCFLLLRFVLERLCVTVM
# Procedure, shortened: as §1
# [16] = target: T10, ETV2 (Homo sapiens, UniProt O00321 1-342); details: protein: recombinant; tags: N-terminal GST; dsDNA, one strand shown
# T10 sequence: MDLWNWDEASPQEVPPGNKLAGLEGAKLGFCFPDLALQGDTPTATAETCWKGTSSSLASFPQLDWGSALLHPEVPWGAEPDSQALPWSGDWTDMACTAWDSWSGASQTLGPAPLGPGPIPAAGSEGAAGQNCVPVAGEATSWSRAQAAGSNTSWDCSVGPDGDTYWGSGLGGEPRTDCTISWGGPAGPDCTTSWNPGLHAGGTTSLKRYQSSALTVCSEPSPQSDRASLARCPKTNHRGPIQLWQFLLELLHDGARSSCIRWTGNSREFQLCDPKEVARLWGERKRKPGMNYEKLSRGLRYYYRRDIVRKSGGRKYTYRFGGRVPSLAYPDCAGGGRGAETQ
# Procedure, shortened: as §1
# [17] = target: T11, ELF3 (Homo sapiens, UniProt P78545 1-371); details: protein: recombinant; tags: N-terminal GST; dsDNA, one strand shown
# T11 sequence: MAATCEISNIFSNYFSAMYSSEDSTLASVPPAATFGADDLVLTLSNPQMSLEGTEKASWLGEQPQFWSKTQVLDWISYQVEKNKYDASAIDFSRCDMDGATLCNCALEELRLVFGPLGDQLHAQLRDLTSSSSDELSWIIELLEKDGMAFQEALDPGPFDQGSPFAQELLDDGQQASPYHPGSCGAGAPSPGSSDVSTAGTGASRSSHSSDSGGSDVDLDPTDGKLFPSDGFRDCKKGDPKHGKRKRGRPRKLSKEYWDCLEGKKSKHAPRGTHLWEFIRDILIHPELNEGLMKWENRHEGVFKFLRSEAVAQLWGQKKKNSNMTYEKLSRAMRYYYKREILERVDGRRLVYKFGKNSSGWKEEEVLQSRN
# Procedure, shortened: as §1
# [18] = target: CRX (Homo sapiens, UniProt O43186 1-299); details: protein: recombinant; tags: N-terminal GST; dsDNA, one strand shown
# Procedure, shortened: as §1
# [19] = target: ETV1 (Homo sapiens, UniProt P50549 1-477); details: protein: recombinant; tags: N-terminal GST; dsDNA, one strand shown
# Procedure, shortened: as §1
# Sequence of ETV5 (P41161 whole entry): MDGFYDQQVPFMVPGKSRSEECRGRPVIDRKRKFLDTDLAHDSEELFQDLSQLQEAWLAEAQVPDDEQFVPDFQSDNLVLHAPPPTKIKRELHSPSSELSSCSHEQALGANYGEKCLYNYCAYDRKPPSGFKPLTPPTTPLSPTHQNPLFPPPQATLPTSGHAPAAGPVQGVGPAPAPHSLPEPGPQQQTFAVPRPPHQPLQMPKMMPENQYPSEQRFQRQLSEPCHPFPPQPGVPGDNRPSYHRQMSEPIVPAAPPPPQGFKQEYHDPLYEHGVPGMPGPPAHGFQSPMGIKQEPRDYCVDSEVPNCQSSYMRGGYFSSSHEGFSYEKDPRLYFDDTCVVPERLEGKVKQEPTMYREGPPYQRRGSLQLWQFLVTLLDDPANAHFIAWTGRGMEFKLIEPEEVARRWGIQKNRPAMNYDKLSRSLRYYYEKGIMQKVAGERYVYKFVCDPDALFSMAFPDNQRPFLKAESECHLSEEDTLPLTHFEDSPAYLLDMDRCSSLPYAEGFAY
# Sequence of ELF1 (P32519 whole entry): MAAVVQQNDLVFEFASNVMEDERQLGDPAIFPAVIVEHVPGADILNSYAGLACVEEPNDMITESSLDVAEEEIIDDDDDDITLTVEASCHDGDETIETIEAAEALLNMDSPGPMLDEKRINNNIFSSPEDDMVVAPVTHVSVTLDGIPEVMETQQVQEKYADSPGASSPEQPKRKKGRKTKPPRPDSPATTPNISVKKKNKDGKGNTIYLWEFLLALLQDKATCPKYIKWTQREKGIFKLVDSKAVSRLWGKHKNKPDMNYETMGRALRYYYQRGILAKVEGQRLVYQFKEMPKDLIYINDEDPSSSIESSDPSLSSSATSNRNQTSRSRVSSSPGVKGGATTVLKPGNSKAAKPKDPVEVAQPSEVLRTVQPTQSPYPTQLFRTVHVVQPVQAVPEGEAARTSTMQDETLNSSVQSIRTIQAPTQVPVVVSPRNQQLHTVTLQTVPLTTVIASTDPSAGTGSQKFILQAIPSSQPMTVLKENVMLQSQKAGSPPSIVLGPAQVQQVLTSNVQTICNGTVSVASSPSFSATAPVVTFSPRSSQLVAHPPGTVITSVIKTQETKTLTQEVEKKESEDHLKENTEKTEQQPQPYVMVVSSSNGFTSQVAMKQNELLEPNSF
# Sequence of ELF4 (Q99607 whole entry): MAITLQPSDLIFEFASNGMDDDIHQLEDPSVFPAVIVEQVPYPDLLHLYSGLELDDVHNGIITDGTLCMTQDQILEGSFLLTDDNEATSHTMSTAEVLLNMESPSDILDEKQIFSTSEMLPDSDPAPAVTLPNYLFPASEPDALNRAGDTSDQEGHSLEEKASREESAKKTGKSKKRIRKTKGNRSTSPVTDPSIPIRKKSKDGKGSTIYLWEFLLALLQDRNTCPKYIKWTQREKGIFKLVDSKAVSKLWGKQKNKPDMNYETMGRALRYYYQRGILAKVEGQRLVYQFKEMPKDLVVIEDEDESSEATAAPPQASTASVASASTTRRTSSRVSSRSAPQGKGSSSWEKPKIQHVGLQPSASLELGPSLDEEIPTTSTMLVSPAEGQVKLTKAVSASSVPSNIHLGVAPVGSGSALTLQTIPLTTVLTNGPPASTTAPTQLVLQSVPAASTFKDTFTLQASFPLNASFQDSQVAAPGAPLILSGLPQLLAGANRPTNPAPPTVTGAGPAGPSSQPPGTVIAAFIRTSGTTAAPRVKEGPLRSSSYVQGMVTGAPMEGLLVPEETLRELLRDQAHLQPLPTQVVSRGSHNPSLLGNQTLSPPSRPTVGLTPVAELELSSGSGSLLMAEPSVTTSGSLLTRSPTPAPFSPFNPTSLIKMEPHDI
# Sequence of HSF1 (Q00613 whole entry): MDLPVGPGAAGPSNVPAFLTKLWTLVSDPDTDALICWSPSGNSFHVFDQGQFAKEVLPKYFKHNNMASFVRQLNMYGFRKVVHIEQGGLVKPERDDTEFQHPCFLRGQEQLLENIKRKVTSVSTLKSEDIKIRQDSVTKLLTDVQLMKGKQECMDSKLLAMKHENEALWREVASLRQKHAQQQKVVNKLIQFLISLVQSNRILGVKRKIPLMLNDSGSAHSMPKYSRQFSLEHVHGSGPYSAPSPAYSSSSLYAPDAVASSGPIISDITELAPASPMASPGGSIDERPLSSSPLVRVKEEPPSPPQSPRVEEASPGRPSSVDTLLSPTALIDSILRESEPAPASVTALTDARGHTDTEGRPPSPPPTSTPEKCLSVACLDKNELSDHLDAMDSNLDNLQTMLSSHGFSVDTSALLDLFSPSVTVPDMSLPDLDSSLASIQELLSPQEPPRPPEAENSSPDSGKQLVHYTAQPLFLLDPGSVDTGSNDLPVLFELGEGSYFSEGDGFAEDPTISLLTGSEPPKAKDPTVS
# Sequence of ETV1 (P50549 whole entry): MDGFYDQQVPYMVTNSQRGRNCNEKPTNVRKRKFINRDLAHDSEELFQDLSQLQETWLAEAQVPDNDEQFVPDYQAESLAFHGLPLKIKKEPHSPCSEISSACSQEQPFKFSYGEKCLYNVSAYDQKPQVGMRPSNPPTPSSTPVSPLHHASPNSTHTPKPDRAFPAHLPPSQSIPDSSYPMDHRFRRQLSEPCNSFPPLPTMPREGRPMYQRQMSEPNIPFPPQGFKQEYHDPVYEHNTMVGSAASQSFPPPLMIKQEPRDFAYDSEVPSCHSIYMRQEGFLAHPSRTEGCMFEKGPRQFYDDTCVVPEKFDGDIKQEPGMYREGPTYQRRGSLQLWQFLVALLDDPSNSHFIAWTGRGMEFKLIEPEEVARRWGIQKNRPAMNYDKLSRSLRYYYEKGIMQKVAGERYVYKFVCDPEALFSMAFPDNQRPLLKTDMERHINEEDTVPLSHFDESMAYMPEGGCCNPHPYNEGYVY
# Sequence of SPIB (Q01892 whole entry): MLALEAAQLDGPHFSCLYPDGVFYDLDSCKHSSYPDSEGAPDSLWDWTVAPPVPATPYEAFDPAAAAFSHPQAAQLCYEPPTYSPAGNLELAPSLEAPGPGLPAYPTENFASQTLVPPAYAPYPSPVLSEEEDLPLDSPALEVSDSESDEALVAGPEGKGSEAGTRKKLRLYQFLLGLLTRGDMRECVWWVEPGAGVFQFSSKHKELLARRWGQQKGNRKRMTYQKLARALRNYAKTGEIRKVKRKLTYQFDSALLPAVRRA
# Sequence of CRX (O43186 whole entry): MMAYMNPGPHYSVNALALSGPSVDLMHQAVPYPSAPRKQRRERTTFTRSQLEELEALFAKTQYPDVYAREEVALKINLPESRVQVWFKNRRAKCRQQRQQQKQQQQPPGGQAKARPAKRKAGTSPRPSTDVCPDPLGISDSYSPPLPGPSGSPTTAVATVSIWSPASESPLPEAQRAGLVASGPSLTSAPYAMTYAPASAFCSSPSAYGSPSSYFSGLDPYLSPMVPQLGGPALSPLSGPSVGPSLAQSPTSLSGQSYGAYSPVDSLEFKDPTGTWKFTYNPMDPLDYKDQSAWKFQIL
sequence,measurement,setting,value
AACTCA,binding signal,[1],"1.35 fold enrichment (6-mer frequency, TF over GST control)"
same,binding signal,[2],"1.27 fold enrichment (6-mer frequency, TF over GST control)"
same,binding signal,[3],"1.25 fold enrichment (6-mer frequency, TF over GST control)"
same,binding signal,[4],"1.12 fold enrichment (6-mer frequency, TF over GST control)"
same,binding signal,[5],"1.23 fold enrichment (6-mer frequency, TF over GST control)"
same,binding signal,[6],"1.18 fold enrichment (6-mer frequency, TF over GST control)"
same,binding signal,[7],"1.25 fold enrichment (6-mer frequency, TF over GST control)"
same,binding signal,[8],"1.23 fold enrichment (6-mer frequency, TF over GST control)"
same,binding signal,[9],"1.36 fold enrichment (6-mer frequency, TF over GST control)"
same,binding signal,[10],"1.26 fold enrichment (6-mer frequency, TF over GST control)"
same,binding signal,[11],"1.25 fold enrichment (6-mer frequency, TF over GST control)"
same,binding signal,[12],"1.14 fold enrichment (6-mer frequency, TF over GST control)"
same,binding signal,[13],"1.2 fold enrichment (6-mer frequency, TF over GST control)"
same,binding signal,[14],"1.27 fold enrichment (6-mer frequency, TF over GST control)"
same,binding signal,[15],"1.21 fold enrichment (6-mer frequency, TF over GST control)"
same,binding signal,[16],"1.22 fold enrichment (6-mer frequency, TF over GST control)"
same,binding signal,[17],"1.15 fold enrichment (6-mer frequency, TF over GST control)"
same,binding signal,[18],"1.12 fold enrichment (6-mer frequency, TF over GST control)"
same,binding signal,[19],"1.24 fold enrichment (6-mer frequency, TF over GST control)"
